Among the data in PubChem BioAssay (EPA / NIEHS) are outcome and AC50 values, retold here.

Structures are written as SMILES. Inconclusive results are not listed. Active and inactive are the calls of the source. Rule for the calls, unless noted: active = hit-call score of the fitted dose curve at least 0.9, where 1 is the maximum; inconclusive = response in the unintended direction; inactive = score below 0.9.

A short description of assay [1]: BSK_4H_Eotaxin3: BioMAP Diversity Plus: 4H Assay for Eotaxin 3 Biomarker Activity (AID 2283000; active = hit-call score of the fitted dose curve at least 0.9, where 1 is the maximum; inactive = score below 0.9;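 for outcome: CCL26 protein level quantified by ELISA in parallel with SRB cytotoxicity check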). Particulars: primary human endothelial cells (HUVEC); actives raise or lower the signal. In a few lines:
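Human umbilical vein endothelial cells (BSK_4H system) dosed with test chemical; Eotaxin-3 (CCL26) measured by ELISA 24 h after dosing. Bidirectional curve fitting relative to DMSO negative control as baseline.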

Assay [2] deals with human Peroxisome Proliferator-activated Receptor delta (PPARd), PPARD (gene 5467) (UniProt Q03181). Description: ATG_PPARd_TRANS: Attagene TRANS-FACTORIAL HepG2 Assay for human Peroxisome Proliferator-activated Receptor delta (PPARd) (AID 2283002). In a few lines: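 Read-out is induced reporter mRNA, quantified by RT-PCR with fluorescent labelling and capillary electrophoresis after 24 h dosing. Cells are HepG2 transiently carrying multiple GAL4-UAS reporter units driven by exogenous NR-GAL4 chimeras; DMSO serves as baseline.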

Read-out in assay [3]: Intercellular Adhesion Molecule 1 (ICAM1), ICAM1 (gene 3383)
Description: BSK_3C_ICAM1: BioMAP Diversity Plus: 3C Assay for Intercellular Adhesion Molecule 1 (ICAM1) Biomarker Activity (AID 2283003; active = hit-call score of the fitted dose curve at least 0.9, where 1 is the maximum; inactive = score below 0.9). To be noted: primary human endothelial cells (HUVEC); actives raise or lower the signal. In a few lines:
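Chemicals are dosed onto primary human umbilical vein endothelium (3C system). After 24 h, ICAM-1 is measured by ELISA, and responses are fitted bidirectionally relative to DMSO.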

The target in assay [4] is Nuclear receptor subfamily 1 group I member 2 (Homo sapiens) (UniProt O75469). Description: ATG_PXR_TRANS: Attagene TRANS-FACTORIAL HepG2 Assay for human Pregnane X Receptor (PXR) (AID 2283008). The procedure, abridged:
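Trans-factorial format: exogenous NR-Gal4 fusion activity, not endogenous factor, in transfected human HepG2 liver cells. After 24 h dosing, RNA isolated, reverse-transcribed, amplified and resolved by capillary electrophoresis; induction scored versus DMSO.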

The target of assay [5] is human RAR-related Orphan Receptor beta (RORb), RORB (gene 6096) (UniProt Q92753). The experiment in a line: ATG_RORb_TRANS: Attagene TRANS-FACTORIAL HepG2 Assay for human RAR-related Orphan Receptor beta (RORb) (AID 2283010). In a few lines:
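Transfect HepG2 with multiple GAL4-UAS reporter transcription units; dose chemicals for 24 h; isolate RNA, reverse-transcribe and PCR-amplify reporter sequences; label, digest and resolve fragments by capillary electrophoresis; fit increases relative to DMSO.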

The target in assay [6] is Peroxisome proliferator-activated receptor gamma (Homo sapiens) (UniProt P37231). The experiment in a line: ATG_PPARg_TRANS: Attagene TRANS-FACTORIAL HepG2 Assay for human Peroxisome Proliferator-activated Receptor-gamma (PPARg) (AID 2283007). The procedure, abridged: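 Chimeric NR-Gal4 transactivation is measured in transiently transfected HepG2 cells by reporter mRNA induction at 24 h. Detection uses RT-PCR with fluorescent labelling and capillary electrophoresis; DMSO defines baseline.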

The target of assay [7] is human Peroxisome Proliferator-activated Receptor alpha (PPARa), PPARA (gene 5465) (UniProt Q07869). Description: ATG_PPARa_TRANS: Attagene TRANS-FACTORIAL HepG2 Assay for human Peroxisome Proliferator-activated Receptor alpha (PPARa) (AID 2283001).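 For AC50: potency for gain of reporter signal over DMSO so agonist or activator.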 The procedure, abridged:
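Reporter transcripts quantified by RT-PCR plus capillary electrophoresis after 24 h treatment, fitted upward relative to DMSO. Cells: human HepG2 transiently carrying multiple GAL4-UAS reporter units driven by NR-Gal4 chimeras.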

Assay [8] in a line: BSK_3C_Proliferation: Cell Proliferation Assessment in the BioMAP Diversity Plus: 3C Assay (AID 2283006; active = hit-call score of the fitted dose curve at least 0.9, where 1 is the maximum; inactive = score below 0.9;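 note: potency may reflect either rise or fall in cell number versus DMSO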). To be noted: primary human endothelial cells (HUVEC). The procedure, abridged: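 Cells (human umbilical vein endothelial, sub-confluent) receive test chemical; after 48 h they are fixed in 10% trichloroacetic acid, stained with 0.1% SRB and read at 560 nm. Activity is referenced to DMSO, fitting increases and decreases.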

Assay [9] concerns the target human Retinoic Acid Receptor beta (RARb), RARB (gene 5915) (UniProt P10826). The experiment in a line: ATG_RARb_TRANS: Attagene TRANS-FACTORIAL HepG2 Assay for human Retinoic Acid Receptor beta (AID 2283004). In a few lines:
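Induction of reporter mRNA from a chimeric RARb-Gal4 construct was measured by RT-PCR, FAM labelling, HpaI digestion and capillary electrophoresis. Measurements followed 24 h compound treatment of transiently transfected human HepG2 liver cells, with DMSO as baseline.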

In assay [10] the target is human Retinoic Acid Receptor gamma (RARg), RARG (gene 5916) (UniProt P13631). The experiment in a line: ATG_RARg_TRANS: Attagene TRANS-FACTORIAL HepG2 Assay for human Retinoic Acid Receptor gamma (RARg) (AID 2283009). The procedure, abridged: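 TRANS format measured activity of exogenous NR-GAL4 fusion (RARg) in transfected HepG2 liver cells after 24 h dosing. Induced reporter RNA was detected by RT-PCR/capillary electrophoresis fluorescence, analysed in the positive direction against DMSO.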
Sequence of human Retinoic Acid Receptor gamma (RARg), RARG (gene 5916) (P13631 whole entry, looked up, the tested form may be a part): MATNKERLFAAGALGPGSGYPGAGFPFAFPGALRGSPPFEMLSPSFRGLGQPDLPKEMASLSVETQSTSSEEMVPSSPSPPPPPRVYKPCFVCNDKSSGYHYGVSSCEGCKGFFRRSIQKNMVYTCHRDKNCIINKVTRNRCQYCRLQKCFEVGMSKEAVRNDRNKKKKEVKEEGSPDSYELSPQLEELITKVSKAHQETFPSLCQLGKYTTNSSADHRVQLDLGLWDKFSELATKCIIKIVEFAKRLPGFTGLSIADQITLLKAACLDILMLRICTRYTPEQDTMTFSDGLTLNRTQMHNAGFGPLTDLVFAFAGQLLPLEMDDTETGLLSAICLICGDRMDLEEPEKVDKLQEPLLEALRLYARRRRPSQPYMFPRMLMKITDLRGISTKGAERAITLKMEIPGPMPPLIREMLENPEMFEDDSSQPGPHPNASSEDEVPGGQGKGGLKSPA

Sequence of human RAR-related Orphan Receptor beta (RORb), RORB (gene 6096) (Q92753 whole entry, looked up, the tested form may be a part): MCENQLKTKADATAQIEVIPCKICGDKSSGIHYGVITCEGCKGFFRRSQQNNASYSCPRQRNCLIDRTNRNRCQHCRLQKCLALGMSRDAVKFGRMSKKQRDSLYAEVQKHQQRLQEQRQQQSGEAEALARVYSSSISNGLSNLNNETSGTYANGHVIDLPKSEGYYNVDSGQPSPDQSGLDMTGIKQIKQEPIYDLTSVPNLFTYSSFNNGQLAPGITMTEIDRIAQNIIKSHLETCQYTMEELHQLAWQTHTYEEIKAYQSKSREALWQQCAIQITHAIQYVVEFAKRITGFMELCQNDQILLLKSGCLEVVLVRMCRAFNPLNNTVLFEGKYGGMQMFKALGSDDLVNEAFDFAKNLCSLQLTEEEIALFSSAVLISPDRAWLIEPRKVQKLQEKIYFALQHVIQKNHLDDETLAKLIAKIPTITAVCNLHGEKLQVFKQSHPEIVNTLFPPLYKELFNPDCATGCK
Sequence of human Peroxisome Proliferator-activated Receptor delta (PPARd), PPARD (gene 5467) (Q03181 whole entry, looked up, the tested form may be a part): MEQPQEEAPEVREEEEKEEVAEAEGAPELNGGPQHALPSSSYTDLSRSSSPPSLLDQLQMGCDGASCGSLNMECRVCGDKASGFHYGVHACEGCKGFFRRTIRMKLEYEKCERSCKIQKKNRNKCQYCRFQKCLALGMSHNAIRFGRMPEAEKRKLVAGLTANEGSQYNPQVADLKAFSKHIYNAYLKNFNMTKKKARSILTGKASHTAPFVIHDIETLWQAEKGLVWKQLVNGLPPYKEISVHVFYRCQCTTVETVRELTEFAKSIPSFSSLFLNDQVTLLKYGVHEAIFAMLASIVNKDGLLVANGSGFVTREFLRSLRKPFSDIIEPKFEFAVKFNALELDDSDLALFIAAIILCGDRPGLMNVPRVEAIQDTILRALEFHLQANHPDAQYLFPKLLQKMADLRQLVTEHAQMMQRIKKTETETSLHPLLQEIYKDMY
Sequence of human Retinoic Acid Receptor beta (RARb), RARB (gene 5915) (P10826 whole entry, looked up, the tested form may be a part): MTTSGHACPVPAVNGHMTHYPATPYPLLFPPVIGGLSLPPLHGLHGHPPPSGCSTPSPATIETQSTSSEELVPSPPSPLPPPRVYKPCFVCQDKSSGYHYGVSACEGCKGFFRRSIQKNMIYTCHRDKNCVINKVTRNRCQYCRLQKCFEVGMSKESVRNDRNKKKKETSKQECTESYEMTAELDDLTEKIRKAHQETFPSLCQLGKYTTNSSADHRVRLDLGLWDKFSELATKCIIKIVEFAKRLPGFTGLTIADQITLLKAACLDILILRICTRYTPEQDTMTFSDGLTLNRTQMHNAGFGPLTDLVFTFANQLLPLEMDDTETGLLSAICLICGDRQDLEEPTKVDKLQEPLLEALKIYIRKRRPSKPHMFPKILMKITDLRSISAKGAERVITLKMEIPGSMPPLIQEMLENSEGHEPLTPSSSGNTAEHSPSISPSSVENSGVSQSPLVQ
Sequence of Nuclear receptor subfamily 1 group I member 2 (Homo sapiens) (O75469 whole entry, looked up, the tested form may be a part): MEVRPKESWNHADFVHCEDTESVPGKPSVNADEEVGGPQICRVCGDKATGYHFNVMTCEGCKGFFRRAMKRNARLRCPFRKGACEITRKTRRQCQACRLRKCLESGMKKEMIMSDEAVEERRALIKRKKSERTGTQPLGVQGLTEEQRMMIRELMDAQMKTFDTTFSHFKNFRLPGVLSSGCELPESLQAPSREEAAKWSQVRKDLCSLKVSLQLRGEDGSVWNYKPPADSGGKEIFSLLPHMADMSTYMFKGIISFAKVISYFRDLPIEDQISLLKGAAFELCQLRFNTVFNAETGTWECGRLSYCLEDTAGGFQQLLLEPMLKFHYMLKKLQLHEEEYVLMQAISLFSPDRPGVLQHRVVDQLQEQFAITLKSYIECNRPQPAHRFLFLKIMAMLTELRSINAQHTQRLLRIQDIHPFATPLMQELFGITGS
Sequence of human Peroxisome Proliferator-activated Receptor alpha (PPARa), PPARA (gene 5465) (Q07869 whole entry, looked up, the tested form may be a part): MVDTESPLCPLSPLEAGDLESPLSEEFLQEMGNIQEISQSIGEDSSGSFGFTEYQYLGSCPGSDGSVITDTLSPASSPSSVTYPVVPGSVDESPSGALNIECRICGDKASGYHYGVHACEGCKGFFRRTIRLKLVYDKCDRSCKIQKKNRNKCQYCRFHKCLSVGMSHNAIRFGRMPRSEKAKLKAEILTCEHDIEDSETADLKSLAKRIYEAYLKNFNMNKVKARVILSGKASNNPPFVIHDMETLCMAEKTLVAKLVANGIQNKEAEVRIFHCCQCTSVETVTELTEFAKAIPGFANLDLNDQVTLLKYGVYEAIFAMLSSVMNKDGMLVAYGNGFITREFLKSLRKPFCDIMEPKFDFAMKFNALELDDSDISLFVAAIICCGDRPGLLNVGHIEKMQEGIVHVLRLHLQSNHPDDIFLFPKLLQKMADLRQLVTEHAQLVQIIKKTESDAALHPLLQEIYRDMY
Sequence of Peroxisome proliferator-activated receptor gamma (Homo sapiens) (P37231 whole entry, looked up, the tested form may be a part): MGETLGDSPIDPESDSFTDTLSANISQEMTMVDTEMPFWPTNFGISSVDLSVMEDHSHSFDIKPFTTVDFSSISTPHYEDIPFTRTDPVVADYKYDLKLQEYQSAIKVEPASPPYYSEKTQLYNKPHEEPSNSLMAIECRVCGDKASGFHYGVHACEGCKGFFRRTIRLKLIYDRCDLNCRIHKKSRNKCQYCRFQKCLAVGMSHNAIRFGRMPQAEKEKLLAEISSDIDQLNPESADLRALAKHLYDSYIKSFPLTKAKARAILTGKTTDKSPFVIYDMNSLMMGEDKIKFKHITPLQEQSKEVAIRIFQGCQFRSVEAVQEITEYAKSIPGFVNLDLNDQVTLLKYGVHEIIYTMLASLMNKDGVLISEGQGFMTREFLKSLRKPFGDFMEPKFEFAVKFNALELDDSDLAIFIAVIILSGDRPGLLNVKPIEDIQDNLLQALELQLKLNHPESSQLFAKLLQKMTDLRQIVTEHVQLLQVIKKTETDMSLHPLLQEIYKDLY

Consider `CC(C)CCCC(C)(C)O`, for which the outcome in assay [1], in assay [2], in assay [3], in [4] and in [5] was inactive.

As to `CCCO[Si](OCCC)(OCCC)OCCC`, the outcome in assay [1], in assay [2], in assay [3] and in [6] was inactive.

As to `CC(C)(CO)CO`, the outcome in assay [1], in [2] and in assay [3] was inactive.

As to `c1ccc(OCCOc2ccccc2)cc1`, the result in [1], in assay [2], in assay [3], in assay [4] and in assay [5] was inactive.

`COc1ccccc1NC(=O)CC(C)=O`: the outcome in [1], in assay [2], in [3], in assay [6] and in assay [5] was inactive. In addition, the AC50 in assay [4] is 37 µM (active).

Regarding `O=S(=O)(O)C(F)(F)C(F)(F)OC(F)(F)C(F)(F)F`, the result in assay [1] and in assay [3] was inactive.

On to `CC(=O)c1ccc(C)cc1`, for which the result in assay [1] and in [3] was inactive.

Consider `O=C1OC2(c3ccc(O)cc3Oc3cc(O)ccc32)c2ccccc21`, for which the result in assay [1], in assay [7], in assay [2], in [3], in assay [6] and in [5] was inactive. For the same molecule, the AC50 in [8] is 20 µM (active); in assay [4], 0.896 µM (active).

As to `CC(C)Cc1ccccc1`, the molecule was called inactive in assay [7], in [2], in assay [9], in assay [4] and in [5].

With `C=CC(=O)OCCCCCC`, the molecule was called inactive in assay [7] and in assay [2].

Consider `CCC(=O)OCC=Cc1ccccc1`, for which the outcome in assay [1], in assay [3] and in [6] was inactive.

Take `CCCC(O)C(CC)CO` (centres undefined): the result in assay [7] and in [2] was inactive.

On to `O=C(O)C1=NN(c2ccc(S(=O)(=O)O)cc2)C(=O)C1`, for which the call in assay [7], in assay [2] and in [6] was inactive.

Regarding `CC(=O)OC(C)(C)C`, the call in assay [7], in assay [2] and in assay [6] was inactive.

For the molecule `CCCCCCCCCCCCCC(=O)OCC`, the outcome in assay [7], in assay [2] and in assay [9] was inactive.

`C=C1CC/C=C(\C)CC[C@@H]2[C@@H]1CC2(C)C`: the AC50 in [1] is 28.8 µM (active); in assay [3], 35 µM (active); in assay [4], 19.8 µM (active). For the same molecule, the molecule was called inactive in [6].

Consider `C=CCOC(=O)/C=C\C(=O)OCC=C`, for which the AC50 was 27.5 µM (active) in assay [7] and 1.96 µM (active) in assay [6]. In addition, the call in assay [2] and in assay [4] was inactive.

On to `CCCCOCCOCCOCCO`, for which the outcome in assay [7], in assay [2], in [9] and in assay [6] was inactive.

`CCCCN(CCO)CCO`: the outcome in assay [1], in assay [3], in assay [6] and in [5] was inactive.

`CC(=O)c1cccnc1`: the outcome in assay [7] was inactive.

Turning to `Cc1cc(O)c2c(c1)C(=O)c1cc(O)cc(O)c1C2=O`, the values for the AC50 in assay [7] and in [6] were 27.5 µM (active) and 9.51 µM (active), respectively. The outcome in assay [2], in [9] and in assay [5] was inactive.

Regarding `CCCCCCOc1ccc(O)cc1`, the result in assay [7], in [2] and in [10] was inactive. Also, the AC50 in assay [6] was 27.6 µM (active); in assay [4] it was 15 µM (active).

Consider `CCO[Si](CC)(OCC)OCC`, for which the call in assay [7], in [2] and in assay [9] was inactive.

As to `[O-]/[N+](=N\O)c1ccccc1`, the result in assay [7], in assay [2] and in assay [4] was inactive. The AC50 in [6] is 16.6 µM (active).

Regarding `CC1=CC(C)C(C=O)C(C)C1` (centres undefined) (tested in a mixture with another compound), the outcome in [1], in [3], in assay [6], in assay [4] and in assay [5] was inactive.

As for `CN(C)CCC=C1c2ccccc2CCc2ccccc21`, the outcome in [7], in assay [2] and in assay [6] was inactive.

Regarding `CCCCCCC(C)O` (centres undefined), the result in [7], in assay [2], in [6] and in [4] was inactive.

`CCCCC/C=C\C=C\C(=O)OCC`: the result in assay [7] and in assay [2] was inactive. In addition, the AC50 was 28.5 µM (active) in assay [6] and 5.19 µM (active) in assay [4].

Take `CCC(=O)OC/C=C(\C)CCC=C(C)C`: the molecule was called inactive in assay [7], in [2] and in assay [6].

For `CCCCCCCCCCCCCCCCCC(=O)OCCCCCCCCCCCCCC(C)C`, the molecule was classed as inactive in assay [7], in [2], in [6] and in assay [4].

As to `CCNC(=S)NCC`, the molecule was classed as inactive in assay [7], in [2] and in [6].

Regarding `C=C(C)C(N)=O`, the result in assay [1], in assay [3] and in assay [5] was inactive.

In the case of `CCOC(=O)C=Cc1ccccc1`, the result in assay [1], in [3] and in assay [5] was inactive. In addition, the AC50 in [6] was 25.4 µM (active); in assay [4], 30.8 µM (active).

Take `CN(C)C(=O)Nc1ccccc1`: the call in [7], in assay [2], in assay [6] and in assay [4] was inactive.

As for `CCCCCCCCCCCCOCCOS(=O)(=O)O`, the values for the AC50 in [7] and in [6] were 9.73 µM (active) and 18.7 µM (active), respectively. In addition, the result in [2] and in [4] was inactive.

Turning to `CCOC(=O)CCCCCCCCC(=O)OCC`, the result in [1], in assay [3], in [6] and in assay [5] was inactive.

Regarding `O=S(=O)(O)CCCN1CCOCC1`, the call in assay [7], in assay [2], in assay [6] and in assay [4] was inactive.

Turning to `NC(N)=NC(N)=NCCc1ccccc1`, the molecule was classed as inactive in [7], in assay [2], in assay [6] and in assay [4].

For the molecule `CCCCCc1cccc(=O)o1`, the molecule was called inactive in assay [7], in [2] and in [4]. The AC50 in [6] was 10.6 µM (active).

Regarding `CC(=O)OCC=C(C)CCC=C(C)CCC=C(C)C`, the result in assay [1], in [3] and in assay [5] was inactive. Moreover, the AC50 in assay [6] was 18.9 µM (active); in assay [4] it was 15.7 µM (active).

`CC(=O)OC(C)(C)C1CC=C(C)CC1` (centres undefined): the values for the concentration at half-maximal activity (AC50) in assay [1] and in assay [4] were 33.3 µM (active) and 33.8 µM (active), respectively. For the same molecule, the outcome in assay [3], in assay [6] and in [5] was inactive.

Consider `[Cl][Dy]([Cl])[Cl]`, for which, in assay [7], the molecule was called inactive.

With `COc1ccc(OC)cc1`, the call in assay [7], in assay [2] and in assay [6] was inactive.

In the case of `C1=COCCC1`, the call in [7], in assay [9], in [4] and in assay [5] was inactive.

As to `C=C(C)C(=O)OCCN(C)C`, the outcome in assay [7], in assay [6] and in [4] was inactive.
